Measured values published in PMC5540273 (PLoS ONE, 2017).

These compounds were tested on TAOK1. Conditions: concentration: 1 μM, replicates: in singlicate; n = 1.
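Also: KINOMEscan kinase panel screen.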

With CC(C)c1ccc(O)cc1Nc1ccnc2ccc(C(F)(F)F)cc12 [GW482059] as the compound, how does the “%Inh” value read?
The value was 0%.

For O=C(Nc1n[nH]c2nc(-c3cccs3)c(Br)cc12)C1CC1 [SB-735297], which “%Inh” value is on record?
The value was 10%.

With Cc1cnc(N)c(/C=C/c2cncc(C(=O)NCCc3ccc(Cl)cc3Cl)c2)c1.Cl [GSK190937] as the compound, how does the “%Inh” value read?
The value was 11%.

c1ccc(-c2ccnc3[nH]ccc23)cc1 [SB-693578] was tested. Which “%Inh” value did it give?
The value was 0%.

Which “%Inh” value does the source give for O=C(Nc1n[nH]c2nc(-c3ccco3)c(Br)cc12)C1CCN(Cc2ccccc2)C1.O=C(O)[C@H](O)[C@@H](O)C(=O)O (centres unmarked) [SB-742034] here?
Its value is 0%.

Which “%Inh” value does the source give for CCCCc1nn2ncccc2c1-c1ccnc(NC2CC2)n1 [GW684374] here?
Its value is 0%.

CC(=O)c1cccc(NC(=O)NC2CCN(c3ccnc(Nc4ccc(F)cc4)n3)C2)c1 (centres unmarked) [GSK1379710] was tested. Which “%Inh” value did it give?
Its value is 2%.

How did the “%Inh” value turn out when COc1ccc(Nc2nccc(N3CCC(NC(=O)C(C)c4ccc(Cl)cc4)C3)n2)cc1 (centres unmarked) [GSK1379735] was run?
Its value is 0%.

CS(=O)(=O)CCNCc1nc(-c2ccc3ncnc(Nc4ccc5c(cnn5Cc5ccccc5)c4)c3c2)cs1.Cl.Cl [GW569716] was tested. Which “%Inh” value did it give?
Its value is 0%.

For Cc1ccc(-c2nc(Nc3ccncc3)c3ccccc3n2)s1 [GSK189015], which “%Inh” value is on record?
The value was 0%.

How did the “%Inh” value turn out when Cc1cccc2c(-c3ccncn3)c(-c3ccc(F)cc3)nn12 [GW515532] was run?
Its value is 0%.

Cc1ccc(NC(=O)Nc2ccc(Cl)c(C(F)(F)F)c2)cc1-c1ccc(C(=O)Nc2ccncc2)cc1 [GSK1398470] was tested. Which “%Inh” value did it give?
The value was 0%.

Which “%Inh” value does the source give for COc1ccc(Nc2nccc(NCCNC(=O)Nc3cc(C)ccc3C)n2)cc1 [GSK1379899] here?
The value was 0%.

How did the “%Inh” value turn out when COc1cccc(NC(=O)Nc2ccc(C)c(-c3ccc(C(=O)Nc4ccncc4)cc3)c2)c1 [GSK1398474] was run?
The value was 0%.

With COc1cccc(CNC(=O)NC2CCN(c3ccnc(Nc4ccc(F)cc4)n3)C2)c1 (centres unmarked) [GSK1379723] as the compound, how does the “%Inh” value read?
The value was 0%.

For CC(=O)c1c(C)c2cnc(Nc3ccn(C)n3)nc2n(C2CCCC2)c1=O, which “%Inh” value is on record?
The value was 0%.

O=C1NC(=O)C(c2ccc(Cl)cc2)=C1Nc1ccc(O)cc1 [SB-340867] was tested. Which “%Inh” value did it give?
The value was 0%.

With COc1ccc(CSc2nnc(-c3ccc4c(c3)CCO4)o2)cc1 as the compound, how does the “%Inh” value read?
Its value is 0%.

With COc1nccc(-c2c(-c3ccc(F)cc3)ncn2CCCN2CCOCC2)n1 [SB-282852] as the compound, how does the “%Inh” value read?
Its value is 0%.

How did the “%Inh” value turn out when COC(=O)C(Cc1ccccc1)NC(=O)NC1CCN(c2ccnc(Nc3ccc(F)cc3)n2)C1 (centres unmarked) [GSK1379714] was run?
Its value is 0%.

Which “%Inh” value does the source give for COc1cccc(C2=C(Nc3cc(Cl)c(O)c(Cl)c3)C(=O)NC2=O)c1 [SB-390767] here?
Its value is 69%.

With Cc1ccc(NC(=O)Nc2ccc(Cl)cc2)cc1-c1ccc(C(=O)Nc2ccncc2)cc1 [GSK1398472] as the compound, how does the “%Inh” value read?
Its value is 0%.

Which “%Inh” value does the source give for CCn1c(-c2ccccc2)nc2cnccc21 [SB-733416] here?
Its value is 0%.

The compounds below were run on TAOK2. Conditions: concentration: 1 μM, replicates: in singlicate; n = 1.

Which “%Inh” value does the source give for O=C(Nc1n[nH]c2cc(-c3ccsc3)ccc12)C1CC1 [SB-732932] here?
Its value is 8%.

With CC[C@@H]1CO[C@H](C(=O)Nc2ccccc2)CN1c1cc(-c2ccc3c(N)n[nH]c3c2)nc(NC)n1 [GSK2376236] as the compound, how does the “%Inh” value read?
Its value is 1%.

For CNc1cc(-c2ccc3c(N)n[nH]c3c2)nc(N)n1 [GSK2224810], which “%Inh” value is on record?
The value was 0%.

How did the “%Inh” value turn out when COC(=O)C(NC(=O)NC1CCN(c2ccnc(Nc3ccc(F)cc3)n2)C1)c1ccccc1 (centres unmarked) [GSK1379712] was run?
The value was 0%.

Cc1ccccc1Cn1ccn2c(=O)cc(N3CCOCC3)nc12 [GSK2269905] was tested. Which “%Inh” value did it give?
Its value is 0%.

Fc1ccc(-c2nn3cccc(F)c3c2-c2ccncc2)cc1 [GW475620] was tested. Which “%Inh” value did it give?
Its value is 0%.

For COc1ccc(Nc2nccc(-c3ccc(NC(=O)c4cc5cc(F)ccc5[nH]4)cc3)n2)cc1 [GSK1229496], which “%Inh” value is on record?
Its value is 0%.

COc1ccc(Nc2nccc(N3CCC(NC(=O)c4cc5ccccc5s4)C3)n2)cc1 (centres unmarked) [GSK1379738] was tested. Which “%Inh” value did it give?
Its value is 0%.

How did the “%Inh” value turn out when COc1ccc(-c2coc3ccc(-c4nnc(C)o4)cc23)cc1 was run?
The value was 0%.

For CNCc1ccc2nc(NC(=O)c3ccc(C(C)(C)C)cc3)cn2c1, which “%Inh” value is on record?
The value was 22%.

CS(=O)(=O)CCNCc1nc(-c2ccc3ncnc(Nc4ccc(OCc5ccccc5)c(Cl)c4)c3c2)cs1.Cl [GW582764] was tested. Which “%Inh” value did it give?
Its value is 0%.

For Cl.Cl.Cl.N#Cc1ccc(CCNc2nccc(-c3cccc(CN4CCNCC4)c3)n2)cc1 [GSK2137462], which “%Inh” value is on record?
The value was 2%.

For Cc1c(Cn2c3ccccc3n3c(=O)cc(N4CCOCC4)nc23)cccc1C(F)(F)F [GSK2306394], which “%Inh” value is on record?
The value was 0%.

Which “%Inh” value does the source give for CC(C)c1ccc(O)cc1Nc1ccnc2ccc(C(F)(F)F)cc12 [GW482059] here?
The value was 0%.

With O=C(Nc1n[nH]c2nc(-c3cccs3)c(Br)cc12)C1CC1 [SB-735297] as the compound, how does the “%Inh” value read?
The value was 0%.

Cc1cnc(N)c(/C=C/c2cncc(C(=O)NCCc3ccc(Cl)cc3Cl)c2)c1.Cl [GSK190937] was tested. Which “%Inh” value did it give?
The value was 0%.

How did the “%Inh” value turn out when c1ccc(-c2ccnc3[nH]ccc23)cc1 [SB-693578] was run?
The value was 0%.

How did the “%Inh” value turn out when O=C(Nc1n[nH]c2nc(-c3ccco3)c(Br)cc12)C1CCN(Cc2ccccc2)C1.O=C(O)[C@H](O)[C@@H](O)C(=O)O (centres unmarked) [SB-742034] was run?
Its value is 0%.

Which “%Inh” value does the source give for CCCCc1nn2ncccc2c1-c1ccnc(NC2CC2)n1 [GW684374] here?
The value was 0%.

Which “%Inh” value does the source give for CC(=O)c1cccc(NC(=O)NC2CCN(c3ccnc(Nc4ccc(F)cc4)n3)C2)c1 (centres unmarked) [GSK1379710] here?
The value was 0%.

Which “%Inh” value does the source give for COc1ccc(Nc2nccc(N3CCC(NC(=O)C(C)c4ccc(Cl)cc4)C3)n2)cc1 (centres unmarked) [GSK1379735] here?
Its value is 0%.

CS(=O)(=O)CCNCc1nc(-c2ccc3ncnc(Nc4ccc5c(cnn5Cc5ccccc5)c4)c3c2)cs1.Cl.Cl [GW569716] was tested. Which “%Inh” value did it give?
The value was 0%.

How did the “%Inh” value turn out when Cc1ccc(-c2nc(Nc3ccncc3)c3ccccc3n2)s1 [GSK189015] was run?
The value was 0%.

Which “%Inh” value does the source give for Cc1cccc2c(-c3ccncn3)c(-c3ccc(F)cc3)nn12 [GW515532] here?
The value was 0%.

How did the “%Inh” value turn out when Cc1ccc(NC(=O)Nc2ccc(Cl)c(C(F)(F)F)c2)cc1-c1ccc(C(=O)Nc2ccncc2)cc1 [GSK1398470] was run?
The value was 0%.

With COc1ccc(Nc2nccc(NCCNC(=O)Nc3cc(C)ccc3C)n2)cc1 [GSK1379899] as the compound, how does the “%Inh” value read?
Its value is 0%.

For COc1cccc(NC(=O)Nc2ccc(C)c(-c3ccc(C(=O)Nc4ccncc4)cc3)c2)c1 [GSK1398474], which “%Inh” value is on record?
Its value is 0%.

Which “%Inh” value does the source give for COc1cccc(CNC(=O)NC2CCN(c3ccnc(Nc4ccc(F)cc4)n3)C2)c1 (centres unmarked) [GSK1379723] here?
Its value is 0%.

For CC(=O)c1c(C)c2cnc(Nc3ccn(C)n3)nc2n(C2CCCC2)c1=O, which “%Inh” value is on record?
The value was 0%.

O=C1NC(=O)C(c2ccc(Cl)cc2)=C1Nc1ccc(O)cc1 [SB-340867] was tested. Which “%Inh” value did it give?
Its value is 0%.

Which “%Inh” value does the source give for COc1ccc(CSc2nnc(-c3ccc4c(c3)CCO4)o2)cc1 here?
The value was 0%.

Which “%Inh” value does the source give for COc1nccc(-c2c(-c3ccc(F)cc3)ncn2CCCN2CCOCC2)n1 [SB-282852] here?
Its value is 0%.

COC(=O)C(Cc1ccccc1)NC(=O)NC1CCN(c2ccnc(Nc3ccc(F)cc3)n2)C1 (centres unmarked) [GSK1379714] was tested. Which “%Inh” value did it give?
The value was 0%.

With COc1cccc(C2=C(Nc3cc(Cl)c(O)c(Cl)c3)C(=O)NC2=O)c1 [SB-390767] as the compound, how does the “%Inh” value read?
Its value is 0%.

Cc1ccc(NC(=O)Nc2ccc(Cl)cc2)cc1-c1ccc(C(=O)Nc2ccncc2)cc1 [GSK1398472] was tested. Which “%Inh” value did it give?
Its value is 0%.

Which “%Inh” value does the source give for CCn1c(-c2ccccc2)nc2cnccc21 [SB-733416] here?
Its value is 0%.
